# The full list was thinned out, with hits kept by preference.
# Dicer inh = inhibitors of human Dicer processing of pre-microRNA; z-score at 25 µM; AID 1347074; cat-ELCCA pre-miR-21 Dicer processing, chemiluminescence; hits give high values; actives 6% (n = 47,000); in the data active = z-score above about 3, passing the limit was not always enough;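 note: plate controls were vehicle for no effect and no enzyme for full effect; higher signal means more uncleaved substrate so more Dicer inhibition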
# Target sequence (Q9UPY3 whole entry, looked up): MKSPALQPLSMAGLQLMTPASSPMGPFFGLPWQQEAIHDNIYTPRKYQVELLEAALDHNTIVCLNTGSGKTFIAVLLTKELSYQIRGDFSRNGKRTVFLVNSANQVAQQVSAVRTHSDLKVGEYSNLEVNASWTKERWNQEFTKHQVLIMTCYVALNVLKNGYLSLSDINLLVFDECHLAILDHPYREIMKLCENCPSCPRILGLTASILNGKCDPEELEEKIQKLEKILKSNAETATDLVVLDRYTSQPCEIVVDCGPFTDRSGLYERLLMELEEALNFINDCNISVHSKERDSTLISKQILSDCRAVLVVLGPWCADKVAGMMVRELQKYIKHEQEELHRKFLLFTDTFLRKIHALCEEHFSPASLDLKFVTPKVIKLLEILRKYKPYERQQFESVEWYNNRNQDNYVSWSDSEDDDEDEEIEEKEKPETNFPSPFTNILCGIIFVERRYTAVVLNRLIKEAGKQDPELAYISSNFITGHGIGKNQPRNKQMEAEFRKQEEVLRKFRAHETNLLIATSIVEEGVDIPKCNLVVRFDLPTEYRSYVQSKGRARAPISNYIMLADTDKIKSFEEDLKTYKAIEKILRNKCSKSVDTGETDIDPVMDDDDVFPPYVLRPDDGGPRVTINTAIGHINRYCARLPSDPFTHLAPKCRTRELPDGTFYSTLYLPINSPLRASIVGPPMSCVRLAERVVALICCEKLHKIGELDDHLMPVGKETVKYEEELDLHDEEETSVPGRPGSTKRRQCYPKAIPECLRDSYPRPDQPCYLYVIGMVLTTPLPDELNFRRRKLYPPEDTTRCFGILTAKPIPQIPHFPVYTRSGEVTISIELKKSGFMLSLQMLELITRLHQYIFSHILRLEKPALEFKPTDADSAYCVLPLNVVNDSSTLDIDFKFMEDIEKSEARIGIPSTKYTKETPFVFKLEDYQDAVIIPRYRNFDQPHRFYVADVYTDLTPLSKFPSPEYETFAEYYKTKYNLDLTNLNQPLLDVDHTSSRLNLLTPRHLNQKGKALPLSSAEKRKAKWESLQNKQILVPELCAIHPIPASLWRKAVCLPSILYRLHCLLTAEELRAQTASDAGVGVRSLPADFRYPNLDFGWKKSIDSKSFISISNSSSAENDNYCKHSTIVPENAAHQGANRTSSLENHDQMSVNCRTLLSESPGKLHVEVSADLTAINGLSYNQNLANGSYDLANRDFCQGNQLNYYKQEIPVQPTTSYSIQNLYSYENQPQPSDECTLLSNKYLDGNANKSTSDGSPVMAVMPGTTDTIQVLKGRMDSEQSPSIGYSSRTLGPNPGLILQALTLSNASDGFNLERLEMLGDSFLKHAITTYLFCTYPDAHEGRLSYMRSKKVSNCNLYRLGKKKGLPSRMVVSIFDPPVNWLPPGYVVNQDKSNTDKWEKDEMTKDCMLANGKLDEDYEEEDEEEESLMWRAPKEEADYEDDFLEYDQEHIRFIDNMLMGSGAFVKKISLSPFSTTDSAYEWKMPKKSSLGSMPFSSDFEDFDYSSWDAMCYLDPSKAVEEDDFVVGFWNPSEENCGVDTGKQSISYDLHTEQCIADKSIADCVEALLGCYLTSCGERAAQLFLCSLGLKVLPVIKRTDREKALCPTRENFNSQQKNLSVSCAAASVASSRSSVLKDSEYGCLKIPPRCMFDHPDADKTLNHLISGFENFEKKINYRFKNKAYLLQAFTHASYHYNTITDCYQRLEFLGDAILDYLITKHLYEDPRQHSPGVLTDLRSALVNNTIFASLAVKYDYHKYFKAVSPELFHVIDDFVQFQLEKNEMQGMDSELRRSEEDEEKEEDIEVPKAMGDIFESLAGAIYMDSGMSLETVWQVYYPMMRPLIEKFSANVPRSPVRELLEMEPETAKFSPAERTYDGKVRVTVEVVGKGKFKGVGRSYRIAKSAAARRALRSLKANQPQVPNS
# * = called active by the depositor.
SMILES,Dicer inh
Cc1c(C)n(C(=O)CSc2nc(O)cc(=O)[nH]2)c2ccccc12,-1.21
c1ccc(-c2cc(C3=Nn4c(nnc4-c4cccs4)SC3)on2)cc1,0.25
C[C@H](Cc1ccc(O)c(O)c1)[C@@H](C)Cc1ccc(O)c(O)c1,0.3
O=C1CCCC2=C1C(c1cccc(O)c1)n1ncnc1N2 (centres undefined),0.53
COc1ccc(-c2noc(COc3ccc4c(c3)CCCC4)n2)cc1,2.19
C=CCn1c(C(C)Oc2ccc(Cl)cc2)n[nH]c1=S (centres undefined),-2.25
Cc1ccc(C(=O)O)cc1-n1cccc1,-0.63
O=C(Nc1nc2c(s1)CCc1ccccc1-2)c1ccc(F)c(Cl)c1,3.72*
COc1ccc(C2CC(=O)C3=C(C2)Nc2nc4ccccc4n2C3c2ccco2)cc1 (centres undefined),-0.8
CN(C)c1ccc(/C=N/NC(=O)c2ccncc2)c(Cl)c1,-0.07
Cc1cccc(Cc2c(C)nc3nc(C(F)(F)F)[nH]n3c2=O)c1,-1.68
Cc1cc2n(n1)C(c1cc(Br)ccc1O)Nc1c(C)cccc1-2 (centres undefined),8.68
N#C/C(=N\Nc1ccc(F)cc1)C(=O)c1ccccc1Cl,0.3
COC(=O)c1cc2nc(-c3cccs3)cc(C(F)(F)F)n2n1,-0.66
N=C(N)C12CC3CC(CC(C3)C1)C2,0.06
CC(C)(C)n1cnc2cc(NCc3ccco3)ccc21,2.64
COc1ccc(C2C(C(=O)OC3CCCCC3)=C(C)NC3=C2C(=O)CC(C)(C)C3)cc1O (centres undefined),0.85
Cc1nccn1CC(=O)N1c2ccccc2Sc2ccccc21,5.53*
CSC(/N=C/N(C)C)=N/N=C(\C)c1ccc(Cl)c(Cl)c1,-1.45
CSc1n[nH]c(NC(=O)c2ccc(Cl)c(Cl)c2)c1S(=O)(=O)c1ccc(Cl)cc1,-1.1
Cc1cc(C(F)(F)F)nc2c([N+](=O)[O-])c(C(C)(C)C)nn12,0.7
CCNC(=S)Nc1ccc(Cl)cc1Cl,-0.94
Cc1nc(N)nc(N/N=C/c2ccccc2O)n1,-3.87
N#Cc1c(SCC(N)=O)nc2c(c1-c1cccnc1)CCC2,-0.39
O=C(c1ccc(N2C(=O)C3CC=C(Cl)CC3C2=O)cc1)N1CCOCC1 (centres undefined),4.55*
SMILES,Dicer inh
CC1=C(C(=O)OCCOC(C)C)C(c2ccc(C)o2)C2=C(CCCC2=O)N1 (centres undefined),-0.28
Cc1ccc(Nc2cc(-c3ccccc3)nc3ncnn23)cc1,3.18*
Cn1ncc(C(=O)Nc2ccc(Cl)c(Cl)c2)c1[N+](=O)[O-],-0.64
C/C(=N\NC(=O)CN1C(=O)CSc2ccccc21)c1ccco1,-0.42
CC(=O)OC[C@@H]1O[C@H](n2cnc3c(=O)[nH]c(N)nc32)[C@@H](OC(C)=O)[C@H]1OC(C)=O,0.25
Cc1sc(NC(=O)CN(Cc2ccccc2)Cc2ccccc2)c(C#N)c1C,1.4
COC(=O)CSC1=C(C#N)C(=O)NC(c2ccc(O)c(OC)c2)S1 (centres undefined),2.67
CS(=O)(=O)c1sc(NC(=O)Nc2ccc(Cl)cc2)c2c1C=CCC2,3.33*
O=C(NNC(=O)Nc1ccc(OC(F)(F)F)cc1)Nc1ccc(OC(F)(F)F)cc1,0.17
C=C1SC(Nc2cc(OC)cc(OC)c2)=NC1(C)C,14.7*
Cc1c(C)c(C)c(S(=O)(=O)Nc2cc(Cl)cc(Cl)c2)c(C)c1C,0.7
CCOC(=O)c1c(NC(=O)c2ccco2)sc2c1CCCCC2,5.7*
O=[N+]([O-])c1ccc(CSc2c(Cl)cncc2Cl)c(Cl)c1,1.32
CC(=O)Nc1nc2ccc(Br)cc2s1,-3.01
C=CCN1Cc2ccc(C(=O)O)cc2C1,3.2*
O=C1CC(c2ccc(Br)cc2)c2c(n[nH]c2-c2ccccc2)N1 (centres undefined),1.27
Nc1ccccc1Sc1cc(Sc2ccccc2N)c([N+](=O)[O-])cc1Cl,-0.83
Cc1ccc(S(=O)(=O)NCC(Sc2nnc3nc(C)cc(C)n23)c2ccccc2)cc1 (centres undefined),3.51*
O=C1/C(=C\c2ccccc2)SC(=S)N1c1cccc(Br)c1,3.98*
COC(=O)c1cc(=O)n2c(n1)sc1cc(OC)ccc12,-0.38
CCCCOC(=O)c1cc([N+](=O)[O-])cc2c1-c1ccc([N+](=O)[O-])cc1C2=O,1.19
FC(F)(F)c1cc(-c2ccccc2)no1,0.22
CC1=C(C(=O)OCCOC(C)C)C(c2coc3ccccc3c2=O)C2=C(CC(C)(C)CC2=O)N1 (centres undefined),1.32
Cc1cccc(-n2cnc3c(sc4nc(N5CCOCC5)c5c(c43)CC(C)(C)OC5)c2=O)c1,-0.28
CN(C)C(=O)Nc1cccc(Cl)c1Cl,13.2
CCN(CC)C(=S)Sc1nsc(SC(=S)N(CC)CC)c1C#N,0.69
Nc1ccc2oc(-c3ccccc3)nc2c1,0.65
CCOC(=O)c1cnn2c1NC(c1ccc(C(C)C)cc1)CC2C(F)(F)F (centres undefined),0.02
c1ccc2c(c1)NC(c1ccc3c(c1)OCCO3)n1cccc1-2 (centres undefined),2.57

# Screening results deposited in PubChem by Center for Chemical Genomics, University of Michigan.
